{"source": "PubChem BioAssay (Tox21)", "note": "Results filed as inconclusive are left out. A number with no mark means an inactive call. Activity calls are given as the source filed them. Calls come from the whole dose curve; as a rule, active = well fitted inhibition curve with a large enough effect in the signal ratio in the repeat runs, with a control signal flat; inconclusive = weak or mixed curves, or effect the other way; inactive = flat fitted curve, though single readings scatter; the % refers to the signal ratio. % is set by controls: 0 for no effect and ±100 for the full control effect; potency is the fitted concentration of half-maximal effect.", "data": [{"target": "D(2) dopamine receptor (Homo sapiens) (UniProt P14416)", "sequence (P14416 whole entry, looked up)": "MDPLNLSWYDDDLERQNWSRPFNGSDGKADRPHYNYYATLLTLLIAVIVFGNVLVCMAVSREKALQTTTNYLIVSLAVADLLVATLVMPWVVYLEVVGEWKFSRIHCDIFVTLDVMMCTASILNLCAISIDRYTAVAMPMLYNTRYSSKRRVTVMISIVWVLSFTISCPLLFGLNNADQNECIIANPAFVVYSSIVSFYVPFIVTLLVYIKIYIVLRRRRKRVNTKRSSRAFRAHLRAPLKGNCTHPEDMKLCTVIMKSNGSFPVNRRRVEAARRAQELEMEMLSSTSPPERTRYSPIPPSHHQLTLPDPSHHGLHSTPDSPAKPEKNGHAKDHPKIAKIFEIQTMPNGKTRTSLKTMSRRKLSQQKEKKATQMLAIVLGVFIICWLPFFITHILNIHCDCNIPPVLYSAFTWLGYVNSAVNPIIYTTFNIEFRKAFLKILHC", "assay": "Dopamine D2 receptor (DRD2) small molecule antagonists, cell-based qHTS assay (AID 1963595)", "conditions": "HEK293-DRD2 cAMP HTRF antagonist mode; series mostly up to 92.4 µM; activity change, negative = inhibition: at the top concentration", "text": "National Center for Advancing Translational Sciences [NCATS]\nDivision of Preclinical Innovation [DPI]\nU.S. Environmental Protection Agency [EPA]\nNational Institutes of Environmental Health Sciences [NIEHS]\nNational Toxicology Program [NTP]\nU.S. Food and Drug Administration [FDA]\nDRD2 is the D2 subtype of the dopamine receptor, which is coupled to Gi subtype of G protein-coupled receptor. This G protein-coupled receptor inhibits adenylyl cyclase activity. The DRD2-HEK293 cell line stably expressing D2 dopamine receptor can be used for screening agonists and antagonists of interactions between D2 and its ligands. The Hek293-DRD2 cAMP assay is based on HTRF technology. It measures changes of cAMP accumulation in response to Gi coupled GPCR activation or inhibition.\nTox21 Assay Protocol Summary:\nDRD2-Hek293 cells were dispensed at 600 cells/3uL/well in 1536-well white plates using a Multidrop Dispenser. After the assay plates were incubated at a 37 C/5% CO2 incubator for 24 h, 1 uL of Ro20-1724 at final concentration of 0.1 mM was transferred to the assay plate by a Flying Reagent Dispenser. Following Ro20-1724 addition, 23 nL of compound dissolved in DMSO, positive controls or DMSO only was added to the assay plates via Wako pintool station. The assay plates were incubated at room temperature for 10 min. Next, 1 uL of mixture of NKH477 (final concentration at 200 nM) and quinpirole (final concentration at 12 nM) was added into the plates. After the assay plates were incubated at room temperature for an additional 30 min, 2.5 ul/well of cAMP-d2 and 2.5 ul/well of anti-cAMP-cryptate were added respectively into the assay plates using a Flying Reagent Dispenser. The plates were incubated at room temperature for 1 h. The fluorescence intensity in the plates was measured at 340 nm excitation and 665 & 620 nm emission by an Envision plate reader.", "values": [{"smiles": "C=C(C)c1cccc(C(=C)C)c1", "activity change, negative = inhibition": "5.77%"}, {"smiles": "Brc1cc(Br)c(Oc2cc(Br)c(Br)cc2Br)cc1Br", "activity change, negative = inhibition": "10.6% [at 42.5 µM]"}, {"smiles": "CC(=O)N[C@@H](CCC(=O)O)C(=O)O", "activity change, negative = inhibition": "2.88% [at 42.5 µM]"}, {"smiles": "COC(=O)CSc1cc(N=c2sc(=O)n3n2CCCC3)c(F)cc1Cl", "activity change, negative = inhibition": "-4.87%"}, {"smiles": "OCCCCCCCCCCCCBr", "activity change, negative = inhibition": "-4.57%"}, {"smiles": "Nc1ccc2c(c1)CN1C(=O)c3ccccc3C1=N2", "activity change, negative = inhibition": "-0.331% [at 18.9 µM]"}, {"smiles": "O=C(Cl)c1cccc([N+](=O)[O-])c1", "activity change, negative = inhibition": "2.61%"}, {"smiles": "Cc1ccc(O)c2ncccc12", "activity change, negative = inhibition": "8.01% [at 42.5 µM]"}, {"smiles": "CN[C@H]1CC[C@@H](c2ccc(Cl)c(Cl)c2)c2ccccc21", "Potency": "15 µM (active)"}, {"smiles": "COc1cc2nc(N(C)CCCNC(=O)C3CCCO3)nc(N)c2cc1OC", "note": "(stereo not given)", "activity change, negative = inhibition": "-0.665% [at 42.5 µM]"}, {"smiles": "CCCCCCCCCCCCCOS(=O)(=O)O", "activity change, negative = inhibition": "-0.592%"}, {"smiles": "NCc1ccccc1", "activity change, negative = inhibition": "0.417%"}, {"smiles": "CCOc1ccc(NC(=O)CC(C)=O)cc1", "activity change, negative = inhibition": "-5.04%"}, {"smiles": "Nc1ccc(F)cc1", "activity change, negative = inhibition": "5.46%"}, {"smiles": "CC1CCCC1", "activity change, negative = inhibition": "8.09%"}, {"smiles": "OCc1c[nH]c2ccccc12", "activity change, negative = inhibition": "1.52%"}, {"smiles": "CCCCC(CC)COP(=O)(O)O", "note": "(stereo not given)", "activity change, negative = inhibition": "-1.29%"}, {"smiles": "CC(C)C[C@H]1C(=O)N2CCC[C@H]2[C@]2(O)O[C@](NC(=O)[C@@H]3C=C4c5cccc6[nH]c(Br)c(c56)C[C@H]4N(C)C3)(C(C)C)C(=O)N12", "activity change, negative = inhibition": "3.07% [at 42.5 µM]"}, {"smiles": "CCCC(=O)O[C@]1(C(=O)CO)CC[C@H]2[C@@H]3CCC4=CC(=O)CC[C@]4(C)[C@H]3[C@@H](O)C[C@@]21C", "activity change, negative = inhibition": "-1.41% [at 42.5 µM]"}, {"smiles": "OC[C@H]1O[C@@H](n2cnc3c(=S)nc[nH]c32)[C@H](O)[C@@H]1O", "activity change, negative = inhibition": "10.7% [at 42.5 µM]"}, {"smiles": "C=CC(=O)OCC(C)OCC(C)OCC(C)OC(=O)C=C", "note": "(stereo not given)", "activity change, negative = inhibition": "-0.64%"}, {"smiles": "Cc1ccccc1N=Nc1ccc(N=Nc2c(O)ccc3ccccc23)c(C)c1", "activity change, negative = inhibition": "5.24% [at 42.5 µM]"}, {"smiles": "O=C(O)CNC(=O)c1ccccc1", "activity change, negative = inhibition": "-10.3% [at 42.5 µM]"}, {"smiles": "CN(C)CCOc1ccccc1Cc1ccccc1", "activity change, negative = inhibition": "-6.34% [at 42.5 µM]"}, {"smiles": "CC(C)CCC(=O)CCC(C)C", "activity change, negative = inhibition": "-0.0197%"}, {"smiles": "NNC(=O)CCCCC(=O)NN", "activity change, negative = inhibition": "3.04%"}, {"smiles": "O=C(Cl)c1ccc([N+](=O)[O-])cc1", "activity change, negative = inhibition": "1.98%"}, {"smiles": "CN1C(C)(C)CC(O)CC1(C)C", "activity change, negative = inhibition": "-0.871%"}, {"smiles": "CNC(=S)NN", "activity change, negative = inhibition": "-2.01%"}, {"smiles": "Cc1ncc([C@@H](CCCCCCc2ccc3c(n2)NCCC3)CC(=O)O)cn1", "activity change, negative = inhibition": "2.53%"}, {"smiles": "O=C(O)CCc1nc2ccccc2[nH]1", "activity change, negative = inhibition": "1.16% [at 42.5 µM]"}, {"smiles": "CC(C)CCOCc1ccccc1", "activity change, negative = inhibition": "-1.54%"}, {"smiles": "CNCC[C@@H](Oc1ccccc1C)c1ccccc1", "activity change, negative = inhibition": "-4.9% [at 42.5 µM]"}, {"smiles": "O=C(O)Cn1cnnn1", "activity change, negative = inhibition": "0.368% [at 42.5 µM]"}, {"smiles": "O=[N+]([O-])c1ccc2ncccc2c1", "activity change, negative = inhibition": "4.28%"}, {"smiles": "C=C(C)C(=O)OCCOc1ccccc1", "activity change, negative = inhibition": "12.1%"}, {"smiles": "C=C(C)C(=O)OCCOCCOC(=O)C(=C)C", "activity change, negative = inhibition": "12.2%"}, {"smiles": "CCOC(=O)CC(=O)C(=O)OCC", "activity change, negative = inhibition": "-4.39%"}, {"smiles": "CS(=O)(=O)Nc1ccc([N+](=O)[O-])cc1Oc1ccccc1", "Potency": "inactive"}, {"smiles": "CCC(Cl)CC(Cl)C(Cl)C(Cl)C(Cl)C(C)Cl", "note": "(stereo not given)", "activity change, negative = inhibition": "-0.674% [at 18.9 µM]"}]}]}
